# Unmarked numbers belong to inactive results. No rule for the calls is given here.
# System: Platelet Activating Factor (PAF) (human)
# Assay: PubChem AID 1788
# Conditions: MDS Pharma lead profiling panel, radioligand binding, at 10 µM, active compounds read high
compound,measurement,value
CCOC(=O)N1CCC(NCCNC(=O)c2ccccc2C)CC1,inhibition,0%

# Source: PubChem BioAssay AID1788 (Vanderbilt High Throughput Screening Facility, 2009)
